Screens from PubChem.
EBNA-1 inh – blocks EBNA-1 binding to DNA | EBNA-1 DNA binding, fluorescence polarization | AID 1950 | 300,000 tested, 0.34% active | inhibition, % at 14.8 µM; in the data active means inhibition above about 28%
Keap1 Nrf2 FP – inhibitors of human Keap1-Nrf2 protein-protein interaction; Q14145; Keap1 Kelch-Nrf2 peptide fluorescence polarization, 1536-well; inhibition, % at 9.4 µM; 340,000 tested, 0.15% active; in the data active means inhibition above about 12%;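 further: human Keap1 Kelch domain with fluorescein labeled Nrf2 9mer peptide probe; 0% = neutral control wells and 100% = peptide positive control; higher means more block of Keap1 binding to Nrf2 peptide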
ZTA counter – counter-screen for EBNA-1 inhibitors: inhibitors of Epstein-Barr virus ZTA. P03206. ZTA-DNA binding, fluorescence polarization. inhibition, % at 11 µM. 320,000 tested, 0.15% active. AID 2234; in the data active means inhibition above about 33%
LANA DNA inh – inhibitors of KSHV LANA C-terminal domain DNA binding | MBP-C-LANA/FAM-LBS DNA binding, fluorescence polarization | AID 504423 | inhibition, % at 9 µM | 340,000 tested, 0.078% active;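 active means highest replicate inhibition at or above 60% at 9 µM, even if other replicates fall short; inactive means all replicates below 60% inhibition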;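 further: 0% = neutral control wells and 100% = 4 µM acridine orange control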
eLon inh – E. coli protease La inhibition; P0A9M0; purified E. coli Lon protease, fluorescence polarization; inhibition, % at 7.94 µM; 360,000 tested, 0.42% active; AID 602123; in the data active means inhibition above about 13%, passing the limit was not always enough;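 further: 0% = enzyme with probe and DMSO and 100% = no enzyme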
Target sequence (P0A9M0 whole entry, looked up): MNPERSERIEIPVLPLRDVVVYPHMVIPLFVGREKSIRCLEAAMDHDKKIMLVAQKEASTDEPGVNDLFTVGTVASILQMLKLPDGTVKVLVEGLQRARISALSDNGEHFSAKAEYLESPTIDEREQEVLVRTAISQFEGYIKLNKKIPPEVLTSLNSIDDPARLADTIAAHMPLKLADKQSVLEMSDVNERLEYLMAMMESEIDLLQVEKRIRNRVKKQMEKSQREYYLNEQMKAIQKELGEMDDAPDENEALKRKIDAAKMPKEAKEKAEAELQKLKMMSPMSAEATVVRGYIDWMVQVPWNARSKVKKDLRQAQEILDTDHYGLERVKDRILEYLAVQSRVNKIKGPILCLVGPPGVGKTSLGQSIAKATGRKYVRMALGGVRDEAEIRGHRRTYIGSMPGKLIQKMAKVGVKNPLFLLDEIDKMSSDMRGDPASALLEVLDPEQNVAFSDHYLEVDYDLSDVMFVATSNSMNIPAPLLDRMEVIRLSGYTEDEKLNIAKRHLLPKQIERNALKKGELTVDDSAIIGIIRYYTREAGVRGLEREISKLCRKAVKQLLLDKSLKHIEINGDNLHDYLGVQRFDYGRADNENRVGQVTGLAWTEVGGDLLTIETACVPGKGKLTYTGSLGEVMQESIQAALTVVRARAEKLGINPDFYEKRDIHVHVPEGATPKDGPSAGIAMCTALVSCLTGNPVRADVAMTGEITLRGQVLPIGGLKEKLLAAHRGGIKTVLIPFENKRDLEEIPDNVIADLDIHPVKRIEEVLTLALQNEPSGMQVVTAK
EBNA-1 confirm – EBNA-1 (EBV) inhibition, confirmation | shares compounds with EBNA-1 inh | Recombinant EBNA-1 DBD, Cy5-DNA fluorescence polarization | inhibition, % at 14.8 µM | 830 tested, 35% active | AID 2292;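 active means mean inhibition across replicates above a set limit taken from the earlier primary screen, cut at about 28% in these data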;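 further: plate controls were EBNA-1 protein with DMSO for no effect and wells lacking EBNA-1 for full effect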
ZTA DNA inh trip – ZTA (EBV) inhibition, triplicate counter-screen. shares compounds with EBNA-1 inh. Zta-ZRE DNA binding, Cy5 fluorescence polarization. inhibition, % at 11.1 µM. 830 tested, under 10 active. AID 2328;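 active means mean inhibition over triplicates above a set limit taken from the primary EBNA-1 screen, cut at about 37% in these data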;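 further: purified full length Zta protein with Cy5 labeled ZRE DNA probe; 0% = Zta with DMSO and 100% = wells lacking Zta protein; inhibitors lower polarization by freeing the labeled DNA probe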
An asterisk follows results filed as active; / = no result given. A selection: hits, their analogues and other compounds. The true share with any hit is near 0.85%.

SMILES | EBNA-1 inh | Keap1 Nrf2 FP | ZTA counter | LANA DNA inh | eLon inh | EBNA-1 confirm | ZTA DNA inh trip
COc1ccc(/C=C/C(=O)Oc2cccc(/C=N/NC(=O)c3cccc(F)c3)c2)cc1 | 29* | -4 | 0 | -1 | 1 | 3 | 1
Cc1nnc(SCC2=C(C(=O)O)N3C(=O)C(NC(=O)COc4ccccc4)C3SC2)s1 (centres undefined) | / | -4 | / | 2 | -1 | / | /
COc1ccc(/C=C/C(=O)c2cc3c(cc2N)OCO3)cc1 | -12 | -3 | 3 | 1 | -6 | / | /
O=C(Cn1nnc(-c2ccc(CN3CCOCC3)cc2)n1)Nc1nc(-c2ccccc2)cs1 | 48* | 4 | -2 | 0 | 11 | 5 | 7
CCCCNC(=O)C1(C)CCCCN1Cc1ccc(-c2ccccc2)cc1 (centres undefined) | / | / | / | / | -8 | / | /
COc1cc(NC(=O)c2ccc(N3CC4CC(C3)c3cccc(=O)n3C4)c(NC(=O)c3ccncc3)c2)cc(OC)c1OC (centres undefined) | 10 | 3 | 6 | 1 | -1 | / | /
CC(=O)c1ccc(NC(=S)NC(=O)Cc2ccc(Cl)cc2)cc1 | 31* | 1 | 4 | -1 | 5 | 43* | -1
O=C(O)CCCN1C(=O)/C(=C\c2ccco2)SC1=S | / | 3 | / | 43 | -4 | / | /
Cc1ccc(-n2nc3c(c2NC(=O)c2ccc4c(c2)OCO4)CSC3)cc1 | 47* | 3 | 5 | 1 | -4 | 25 | 8
O=C(NCc1ccccc1Cl)C1CCC(CNc2nc(=S)[nH]c3ccccc23)CC1 (centres undefined) | -22 | 1 | 4 | 1 | -1 | / | /
CCOc1ccccc1NC(=O)COC(=O)COc1cccc2c1OC(C)(C)C2 | / | / | / | / | -8 | / | /
Cc1c(NC(=O)C(C)Oc2ccc(Br)cc2)c(=O)n(-c2ccccc2)n1C (centres undefined) | / | -3 | / | -1 | -4 | / | /
CCN(CC)S(=O)(=O)c1ccc(C(=O)NN(C)C2=NS(=O)(=O)c3ccccc32)cc1 | 36* | -6 | -2 | 0 | -7 | 2 | -11
Cc1ccc(N2CC(C(=O)Nc3nnc(SCC(=O)Nc4cc(C)on4)s3)CC2=O)cc1 (centres undefined) | 34* | -1 | 11 | 2 | -7 | 9 | -4
O=C(CNC(=O)c1ccc(N2C(=O)c3ccccc3C2=O)cc1)OCC(=O)c1ccc(Cl)cc1 | 36* | -3 | 6 | 1 | 3 | 15 | 9
Cc1cccc(C)c1NC(=O)C(c1ccccc1)N(C)CCc1ccccc1 (centres undefined) | / | / | / | / | -9 | / | /
O=S(=O)(CCc1ccccc1)CS(=O)(=O)CCc1ccccc1 | / | -10 | / | -2 | 8 | / | /
CN(CC(=O)Nc1ccc2c(c1)OCO2)CC(=O)Nc1ccc(F)c(F)c1F | / | -3 | / | 2 | 1 | / | /
COc1cccc(CNC(=O)COc2ccc(C(=O)c3ccccc3)cc2)c1 | -11 | 3 | 8 | 1 | 10 | / | /
O=C1C2C3C=CC(C4CC34)C2C(=O)N1/N=C/c1ccc(-c2ccc(Cl)cc2[N+](=O)[O-])o1 (centres undefined) | 0 | 5 | -2 | 1 | 5 | / | /
Cc1ccsc1C(=O)N1CCCC1(C)C(=O)NCC(C)C (centres undefined) | / | / | / | / | -3 | / | /
Cc1ccc(OCCC(=O)OCC(=O)Nc2ccccc2)cc1 | 3 | -6 | -4 | -2 | -6 | / | /
COc1ccc(-n2c(SCC(=O)NCC3CCCO3)nc3c([nH]c4ccccc43)c2=O)cc1 (centres undefined) | 110* | -1 | 8 | -1 | 0 | 123* | -12
Cc1cc(C(=O)OCC(=O)Nc2nc(-c3ccccc3)cs2)c(C)o1 | 34* | -9 | 7 | -1 | -3 | 10 | -10
O=C(COC(=O)c1ccc(CNS(=O)(=O)c2ccc(F)c(Cl)c2)cc1)NCC1CCCCC1 | 31* | -2 | -11 | -3 | 0 | 0 | -1
SMILES | EBNA-1 inh | Keap1 Nrf2 FP | ZTA counter | LANA DNA inh | eLon inh | EBNA-1 confirm | ZTA DNA inh trip
COc1ccc2oc(C(=O)OCC(=O)Nc3ccc(NC(C)=O)cc3)c(C)c2c1 | 120* | -7 | 8 | 0 | -1 | 167* | -9
CC(C)Oc1cccc(C(=O)Nc2nnc([C@H]3C[C@H](O)[C@@H](CO)O3)s2)c1 | / | / | / | / | -9 | / | /
C=C(C)C(=O)Nc1cccc(C2=NOC3(C2)C[C@@H](C(N)=O)N(C(=O)/C=C/C=C/C)C3)c1 (some centres undefined) | 11 | -6 | 19 | 68* | -12 | / | /
CC(NC(=O)COC(=O)CN1C(=O)NC2(CCCC2)C1=O)c1ccc(F)cc1 (centres undefined) | / | -5 | / | 0 | 3 | / | /
COc1ccc(CN2CCC3CC2c2cc(-c4cccc(C)c4)ccc23)cc1 (centres undefined) | / | 1 | / | 5 | 1 | / | /
CCOc1ccc(N=C2NC(=O)C(CC(=O)Nc3ccc(OC)cc3)S2)cc1 (centres undefined) | 33* | 2 | 0 | 0 | -3 | 29* | 0
COc1ccccc1NC(=O)Nc1ccc(C(N)=O)cc1 | 46* | -5 | 0 | 2 | -4 | -9 | 12
Cc1ccc(S(=O)(=O)N2CCN(C(=O)COC(=O)c3oc4ccccc4c3C)CC2)cc1 | -6 | -2 | 0 | 1 | -3 | / | /
O=C(Nc1cccc(S(=O)(=O)NC2=NCCCCC2)c1)c1cc(-c2ccco2)nc2ccccc12 | 39* | 0 | -1 | 1 | -16 | 18 | -7
CCCN(Cc1nnc(-c2cccs2)o1)C(=O)CN1C(=O)NC2(CCCCC2C)C1=O (centres undefined) | / | -3 | 0 | 1 | -4 | / | /
Cc1ccc(C(=O)COC(=O)CNC(=O)c2ccc(N3C(=O)c4ccccc4C3=O)cc2)cc1C | 29* | 2 | 11 | 1 | -3 | 10 | 6
COc1ccc2c(c1O)C(=O)c1ccccc1C2=O | 14 | / | 4 | / | / | / | /
CC(/C=C1\SC(=S)N(CCCC(=O)Nc2ccc(C(=O)O)cc2)C1=O)=C\c1ccccc1 | 14 | -3 | 19 | 85* | -14 | / | /
O=C(O)c1cc(O)c2c(c1)[C@H]([C@H]1c3cc(C(=O)O)cc(O)c3C(=O)c3c(O[C@@H]4O[C@H](CO)[C@@H](O)[C@H](O)[C@H]4O)cccc31)c1cccc(OC3O[C@H](CO)[C@@H](O)[C@H](O)[C@H]3O)c1C2=O (some centres undefined) | 94* | -3 | 14 | 14 | 3 | / | /
O=C(Nc1ccc(OC(F)(F)F)cc1)c1cc(S(=O)(=O)N2CCCCC2)ccc1N1CCOCC1 | / | / | / | / | 1 | / | /
COc1ccc(Nc2nnc(SCC(=O)c3cc4ccccc4o3)s2)cc1 | 44* | 0 | -7 | -1 | -8 | 37* | 2
Cc1ccc(-c2nnc(NCc3nc4ccccc4[nH]3)c3ccccc23)cc1S(=O)(=O)N(C)C | 93* | -4 | 7 | 2 | -21 | 37* | 2
CC1CN(C2CCCCC2)C(=S)N(c2ccccc2)C1=O (centres undefined) | / | -1 | / | 2 | 1 | / | /
Cn1c(/C(C#N)=C/c2ccc(-c3ccc(S(N)(=O)=O)cc3)o2)nc2ccccc21 | 40* | 8 | 7 | 5 | -77 | 38* | 14
O=C1c2c(O)cccc2C(C2OC(CO)[C@@H](O)[C@H](O)[C@H]2O)c2cc(CO)cc(O)c21 (some centres undefined) | / | -6 | -7 | 1 | 8 | / | /
Cn1c2c(c3ccccc31)CCN(CCCCN1CCN(c3ccccc3)CC1)C2=O | / | -1 | / | 2 | -6 | / | /
